From paper PMC4336329 (PLoS ONE, 2015)
Hit rate of the full screen: of about 310,000 compounds, about 14,000 (4.5%) showed an effect of 50% or more. The effect is printed as a negative number. This is one part of a sample in which strong results are shown more often than they occur.

What follows are molecules tested against human ether-à-go-go-related gene (hERG) potassium channel (human, UniProt Q12809) (assay: primary screen, population patch clamp on CHO cells stably expressing hERG; higher = less effect of the substance).
Chain of human ether-à-go-go-related gene (hERG) potassium channel (Q12809 whole entry, looked up): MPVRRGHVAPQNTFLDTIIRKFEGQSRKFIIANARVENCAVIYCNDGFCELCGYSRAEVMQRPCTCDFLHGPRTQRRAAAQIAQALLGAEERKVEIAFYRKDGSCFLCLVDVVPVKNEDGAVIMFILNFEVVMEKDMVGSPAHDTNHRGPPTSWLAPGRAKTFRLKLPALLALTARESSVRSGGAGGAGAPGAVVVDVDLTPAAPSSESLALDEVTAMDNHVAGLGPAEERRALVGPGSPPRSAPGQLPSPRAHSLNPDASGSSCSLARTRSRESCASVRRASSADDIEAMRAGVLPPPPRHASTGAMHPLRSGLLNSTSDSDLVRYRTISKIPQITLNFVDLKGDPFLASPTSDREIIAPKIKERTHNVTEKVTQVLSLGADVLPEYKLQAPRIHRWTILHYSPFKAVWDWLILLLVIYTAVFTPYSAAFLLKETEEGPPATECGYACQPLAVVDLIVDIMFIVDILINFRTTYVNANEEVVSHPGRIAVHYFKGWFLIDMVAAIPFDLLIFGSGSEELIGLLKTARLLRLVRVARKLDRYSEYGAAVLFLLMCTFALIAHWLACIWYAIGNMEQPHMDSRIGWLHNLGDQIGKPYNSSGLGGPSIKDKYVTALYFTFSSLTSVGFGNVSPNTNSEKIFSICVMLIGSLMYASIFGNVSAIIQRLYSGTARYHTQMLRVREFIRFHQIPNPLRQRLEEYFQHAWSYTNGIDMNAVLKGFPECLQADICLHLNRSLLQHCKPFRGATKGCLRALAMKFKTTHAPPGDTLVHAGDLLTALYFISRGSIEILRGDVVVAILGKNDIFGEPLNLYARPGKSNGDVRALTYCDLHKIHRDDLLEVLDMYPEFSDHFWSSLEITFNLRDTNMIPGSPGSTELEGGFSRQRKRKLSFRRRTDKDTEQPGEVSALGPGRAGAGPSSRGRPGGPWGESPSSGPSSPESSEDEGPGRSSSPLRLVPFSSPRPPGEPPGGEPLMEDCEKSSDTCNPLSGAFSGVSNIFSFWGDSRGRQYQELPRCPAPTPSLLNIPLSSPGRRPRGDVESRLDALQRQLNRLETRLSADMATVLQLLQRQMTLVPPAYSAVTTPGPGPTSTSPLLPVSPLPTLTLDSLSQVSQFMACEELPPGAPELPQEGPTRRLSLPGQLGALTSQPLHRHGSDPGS
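Note: peak tail current of the secondary pulse compared with the same well before compound.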

| SMILES | hERG current change (%, negative = inhibition) at 10uM [%] |
| --- | --- |
| Cc1c(CN2CCC(C(=O)Nc3ccc(Oc4ccccc4)nc3)CC2)cnn1C | -32.8 |
| COc1ccc(C(=O)OCC(=O)c2ccc(C3CCCCC3)cc2)cc1 | 5.66 |
| COc1ccc(NC(=O)/C(=C\c2ccccc2)NC(=O)c2ccco2)cc1 | 0.0276 |
| COc1ccc(NC(=O)CCN2CCN(S(=O)(=O)c3ccc(F)cc3)CC2)cc1 | -6.32 |
| Cc1ccccc1C(=O)Nc1ccnn1C1CCN(CC2CC=CCC2)CC1 (stereo not shown) | -72.6 |
| COc1ccc(NC(=S)N2CCN(C/C=C/c3ccccc3)CC2)c(OC)c1 | -64.2 |
| CC(=O)c1cccc(S(=O)(=O)N2CCC(n3nnc4cc(F)ccc43)CC2)c1 | -63.7 |
| C/C(=N\NC(=O)COc1ccc(C(C)(C)C)cc1)c1ccc(N2CCOCC2)cc1 | 5.99 |
| COc1cc(COCC(O)CN2CCCCC2C)cc(OC)c1OC.Cl (stereo not shown) | 20.6 |
| CCOC(=O)Cc1csc(NC(=O)CC)n1 | 3.71 |
| Cn1c(COc2cccc3cccnc23)nnc1SCC(=O)O | 9.13 |
| O=C(NCc1ccccc1CN1CCCC1)c1ccc(OCc2cscn2)cc1 | -30 |
| Cc1ccc(C(=O)N(CCCN(C)C)c2nc3ccc(Cl)cc3s2)cc1C.Cl | -56.4 |
| Cc1ccc(S(=O)(=O)/N=C2\C=C(Nc3cccc(C(=O)O)c3)C(=O)c3ccccc32)c(C)c1 | 27.9 |
| COc1cccc(OC)c1OC(=O)/C=C/c1ccc(C)o1 | 6.2 |
| CN1CCN(CCCNC(=O)c2nnc(Cc3c(F)cccc3Cl)o2)CC1 | -3.44 |
| O=C(NCCN1CCN(C(=O)c2ccc([N+](=O)[O-])cc2)CC1)C(=O)NCc1ccccc1 | -78.9 |
| O=C(O)c1ccc(N/N=C/c2ccc(OC(=O)c3ccccc3Cl)cc2)cc1 | -56 |
| Nc1nnnn1/N=C/c1cccs1 | 3.28 |
| CCc1nnc(NC(=O)CSc2nnc(COc3ccccc3)n2Cc2ccccc2)s1 | 5.71 |
| COc1cccc(N(C(=O)c2snc(C(N)=O)c2N)C(C(=O)NCC2CCCO2)c2ccc3ncccc3c2)c1 (stereo not shown) | -16.8 |
| COc1ccc(CC(=O)NCC2CCCN(Cc3ccc(OC(F)(F)F)cc3)C2)cc1 (stereo not shown) | -63.7 |
| Br.C1=C(c2ccco2)N2CCN=C2S1 | 1.91 |

| SMILES | hERG current change (%, negative = inhibition) at 10uM [%] |
| --- | --- |
| COCC1CCN(Cc2cn[nH]c2-c2cc3ccccc3o2)C1 (stereo not shown) | -33.7 |
| CC(=O)c1ccccc1NS(=O)(=O)c1cccc2nonc12 | -52.2 |
| CCOc1ccc(Br)cc1S(=O)(=O)Nc1cccc(S(=O)(=O)N(CC)CC)c1 | -4.53 |
| C(#CCN1CCCC1)CC(c1ccccc1)c1ccccc1.Cl | -50.5 |
| C#CCOCCOCCOCCNc1nc(N2CCN(C(=O)[C@H](CCC(=O)O)n3cc(C(N)[C@H](C)CC)nn3)CC2)nc(N2CCN(C(=O)[C@H](Cc3ccc(O)cc3)n3cc(C(N)[C@H](C)CC)nn3)CC2)n1.Cl (stereo partly shown) | 7.62 |
| CNC(=O)CSc1nnc(-c2ccncc2)n1Cc1ccccc1 | 9.26 |
| COCCn1c(C)cc(C(=O)CSc2ccc(NC(C)=O)cc2)c1C | 12.4 |
| COC(=O)Cc1ccc(NC(=S)NCc2ccccc2Cl)cc1 | -6.56 |
| O=C(c1cc(-c2ccncc2)nc2ccc(Cl)cc12)N1CCN(Cc2ccc3c(c2)OCO3)CC1 | -46.7 |
| Cc1c(C)n(C)c2ccc(C(=O)NCCCN3CCCCC3)cc12 | -17.2 |
| N=C1/C(=C\c2coc3ccccc3c2=O)C(=O)N=C2SC(c3ccncc3)=NN12 | -59 |
| Clc1cccc(-c2nc(NCCCN3CCOCC3)c3ccccc3n2)c1 | -10.1 |
| S=c1[nH]nc(-c2ccc(Cl)cc2)n1/N=C/c1ccco1 | 14.3 |
| O=C(CCc1nnc2ccc(NCc3ccco3)nn12)N1CCN(c2ccc(F)cc2)CC1 | -46.7 |
| Cc1oc(CC(C)C)cc1C(=O)Nc1cccc2ccccc12 | -58.8 |
| O=C(CN1CCN(c2ccccn2)CC1)Nc1ccc(Cl)c(C(F)(F)F)c1 | -7.97 |
| CN(C)S(=O)(=O)c1cccc(C(=O)Nc2ccc3c(c2)CCC3)c1 | -21.9 |
| Cc1cc(C)n2nc(C(=O)OCC(=O)N3CC(C)CC(C)C3)nc2n1 (stereo not shown) | 15.4 |
| COCCn1cnc2c(c1=O)c1nc3ccccc3nc1n2/N=C/c1ccco1 | -7.29 |
| COc1ccc(-n2c(CN3CCN(C)CC3)nc3ccc([N+](=O)[O-])cc3c2=O)c(OC)c1 | -38.4 |
| COCCn1c(SCC(=O)Nc2cc(C)nn2-c2ccccc2)nnc1-c1ccncc1 | -37.7 |
| CN1CCN(C(=O)/C(=C/c2ccccc2)c2ccccc2)CC1 | -54.8 |
| CN(C)S(=O)(=O)c1ccc2c(c1)C(CC(=O)O)NC2=O (stereo not shown) | 6.72 |

| SMILES | hERG current change (%, negative = inhibition) at 10uM [%] |
| --- | --- |
| COC(=O)C(Cc1ccccc1)OS(N)(=O)=O (stereo not shown) | 16.1 |
| O=C(NCCc1ccccc1)c1ccc2nc(N3CCOCC3)sc2c1 | 3.75 |
| CC(=O)Nc1ccccc1OCC(=O)NC1CCCCC1C (stereo not shown) | 8.59 |
| Cc1c(CN2CCN(C)C(CCO)C2)[nH]c2c(Cl)cccc12 (stereo not shown) | -42 |
| O=C(CN1CCN(C(=O)c2ccccc2)CC1)Nc1cc(S(=O)(=O)N2CCCC2)ccc1Cl | -32.8 |
| COc1ccc(Cl)cc1Nc1nc(-c2cccnc2)cs1 | 5.19 |
| CNc1nc(N)c([N+](=O)[O-])c(NCc2ccccc2)n1 | -1.09 |
| CN1C(=O)c2ccc(NC(=O)CCS(=O)(=O)c3ccccc3)cc2C1=O | -3.01 |
| COc1ccc([N+](=O)[O-])cc1NS(=O)(=O)c1ccccc1 | 8.94 |
| Cc1nn(-c2cccc(Cl)c2)c2nc(-c3ccncc3)cc(C(=O)N3CCOCC3)c12 | -62.3 |
| CC(C)c1csc(CN2CCC(CO)(Cc3cccc(F)c3)CC2)n1 | -17.3 |
| O=C(O)c1ccc(-[n+]2c(-c3ccccc3)cc(-c3ccccc3)cc2-c2ccccc2)cc1.[O-][Cl+3]([O-])([O-])[O-] | 14.8 |
| Cc1ccc(Cl)cc1N1CCN(C(=O)C2(S(=O)(=O)c3ccc(Cl)cc3)CC2)CC1 | -6.38 |
| CCc1ccc(/C=C2\SC(=S)N(CCCC(=O)Nc3nccs3)C2=O)cc1 | 8.83 |
| CSc1cccc(NC(=O)C2CCCN(S(=O)(=O)c3cccs3)C2)c1 (stereo not shown) | 3.76 |
| Cc1ccc(C2Nc3cccc4cccc(c34)N2)s1 | -4.53 |
| O=C(Nc1ccnn1C1CCN(C(=O)Cc2cccc(Cl)c2)CC1)C1CC1 | -7.34 |
| O=c1c2c(-c3ccccc3)csc2nc2n1CCC2 | 14.5 |
| COc1ccc(O)c(-c2cc(-c3cccs3)[nH]n2)c1 | 0.169 |
| CCOC(=O)c1cnc2c(OC)cccc2c1N1CCN(c2ccccc2OC)CC1 | -45.4 |
| CCOC(=O)N1CCN(Cc2nc3cc(NC(=O)C(C)C)ccc3n2CC)CC1 | 14.3 |
| O=C(NCC(=O)N1CCN(c2ccccn2)CC1)c1ccc(Br)o1 | -15.3 |
| Cc1cc(NC(=O)C(C)SCC(=O)OCC(=O)N(C)c2ccccc2)no1 (stereo not shown) | -7 |

| SMILES | hERG current change (%, negative = inhibition) at 10uM [%] |
| --- | --- |
| O=C(Nc1ccc(N2CCN(C(=O)c3ccccc3)CC2)cc1)c1ccc(Br)o1 | -75.9 |
| CC(=O)N1c2ccc(S(=O)(=O)N3CCC(C(=O)Nc4cccc(Cl)c4)CC3)cc2CC1C (stereo not shown) | 15.1 |
| CS(=O)(=O)c1ccc(Cl)c(NC(=O)c2cc(S(=O)(=O)N3CCOCC3)ccc2N2CCCC2)c1 | -81.3 |
| CCOC(=O)c1cc(-c2ccc(N3CCOCC3)cc2)nn1-c1ccccc1C(=O)O | 5.59 |
| CCOC(=O)c1c(CN(C)C)n(-c2ccccc2)c2cc(Br)c(OC)cc12 | -58.6 |
| CCCNC(=O)c1[nH]c(C)c(C(C)=O)c1C | 19.3 |
| Nn1c(SC/C=C/c2ccccc2)nnc1-c1cccnc1 | 23.4 |
| CN1CCN(c2nc(-c3ccc(Cl)cc3Cl)nc3ccccc23)CC1 | -73.9 |
| COc1ccc(CNC(=O)C/C(C)=N/NC(=O)Cc2ccc(OC)cc2)cc1 | 3.39 |
| O=C(Nc1cccc(NC(=O)c2ccccc2Cl)c1)c1ccc([N+](=O)[O-])o1 | -16.4 |
| COc1ccccc1OCC(=O)NCCS(=O)(=O)N1CCN(c2ccc(F)cc2)CC1 | -60.8 |
| Cc1cccc(C(=O)N(NC(=O)Oc2ccccc2)C(C)(C)C)c1 | -13 |
| CC1=C(C)CC(C(=O)Nc2nccs2)C(C(=O)O)C1 (stereo not shown) | 28.7 |
| O=C(c1ccc2nc(N3CCOCC3)sc2c1)N1CCN(C(=O)c2ccco2)CC1 | -47.4 |
| Cc1ccc(CNC(=O)CN2C(=O)CSc3ccc(S(=O)(=O)N4CCC(C)CC4)cc32)cc1 | -27.4 |
| CCc1nc(NCCCCCO)c2nnn(Cc3ccccc3F)c2n1 | -28.8 |
| CCCCNC(=S)Nc1ccc2nc(N3CCN(CC)CC3)cc(C)c2c1 | -44.6 |
| CCN(CC)S(=O)(=O)c1ccc(N2CCOCC2)c(NC(=O)c2ccc(NC(C)=O)cc2)c1 | -0.15 |
| CC(C)c1ccc(NC(=S)NC2CCN(Cc3ccccc3)CC2)cc1 | -17.4 |
| O=C1C=C(NCc2ccco2)CCC1 | 16.7 |
| CCn1c(SCC(=O)c2ccccc2)nnc1-c1cccs1 | -14.8 |
| CC1(C)CC(N2CCN(c3ccccc3)CC2)=CC(=[N+]2CCCC2)C1.[I-] | -15.3 |
